# Inconclusive results are not listed. Calls of active or inactive are those of the source. How the source made its calls: active means hit-call score of the fitted dose curve at least 0.9, where 1 is the maximum; inconclusive means response in the unintended direction; inactive means score below 0.9.
# Biological target: Estrogen-related receptor gamma (Homo sapiens) (UniProt P62508)
# Test: ATG_ERRg_TRANS: Attagene TRANS-FACTORIAL HepG2 Assay for human Estrogen-Related Receptor gamma (ERRg) (AID 2282977);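 further: hits increase reporter signal over DMSO so potencies reflect activators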
# Details: HepG2 Attagene TRANS reporter, ERRg transactivation
# Experimental: ATG_TRANS is a cell-based, multiplexed-readout assay that uses HepG2, a human liver cell line, with measurements taken at 24 hours after chemical dosing in a 24-well plate.ATG_ERRg_TRANS is one of 30 assay component(s) measured or calculated from the ATG_TRANS assay. It is designed to make measurements of mRNA induction, a form of inducible reporter, as detected with fluorescence intensity signals by Reverse transcription polymerase chain reaction (RT-PCR) and Capillary electrophoresis technology.Data from the assay component ATG_ERRg_TRANS was analyzed into 1 assay endpoint. This assay endpoint, ATG_ERRg_TRANS, was analyzed in the positive analysis fitting direction relative to DMSO as the negative control and baseline of activity. Using a type of inducible reporter, measures of mRNA for gain-of-signal activity can be used to understand the reporter gene at the transcription factor-level as they relate to the gene ESRRG. Furthermore, this assay endpoint can be referred to as a primary readout, because this assay has produced multiple assay endpoints where this one serves a reporter gene function. To generalize the intended target to other relatable targets, this assay endpoint is annotated to the nuclear receptor intended target family, where the subfamily is steroidal.
# Human liver HepG2 cells are transiently transfected with multiple reporter transcription units (MRTUs) in 6-well plates using FuGene 6 reagent (Roche; 3 ml FuGene/1 mg DNA). The MRTU constructs are regulated by a cis-regulating element (promoter). […] A major difference between the CIS and TRANS system is that in CIS activities of endogenous TFs are measured, whereas the TRANS assay evaluates changes in activities of exogenous, chimeric NR-Gal4 proteins. […] At the end of 24 hour incubation, total RNA was isolated using TriZol reagent (Invitrogen). The isolated RNA is then reverse-transcribed using oligo(dT) primer and Mo-MLV reverse transcriptase (Invitrogen) with DNAse I (Ambion) treatment for 30 min. The one-tenth of the produced cDNA was amplified by PCR using Taq DNA polymerase (Invitrogen) and two reporter sequence-specific primers. The PCR products were fluorescently labeled by primer extension with 6-arboxyfluorescein (6-FAM) 5'-labeled reporter sequence-specific primer (2 min at 95 C, 20 s at 68 C and 10 min at 72 C) and these products were digested with 5U of HpaI (New England Biolabs) for 2h at 37 C. The fragments were purified using Qiaquick PCR columns (Qiagen), analyzed on an ABI 3130xL genetic analyzer (Applied Biosystems) with peak positions identified by using a set of X-rhodamine (ROX)-labeled MapMarker1000 molecular weight standards (BioVentures). The raw capillary electrophoresis data was processed using Attagraph software (Attagene).
# Estrogen-related receptor gamma (Homo sapiens), sequence (P62508 whole entry, looked up): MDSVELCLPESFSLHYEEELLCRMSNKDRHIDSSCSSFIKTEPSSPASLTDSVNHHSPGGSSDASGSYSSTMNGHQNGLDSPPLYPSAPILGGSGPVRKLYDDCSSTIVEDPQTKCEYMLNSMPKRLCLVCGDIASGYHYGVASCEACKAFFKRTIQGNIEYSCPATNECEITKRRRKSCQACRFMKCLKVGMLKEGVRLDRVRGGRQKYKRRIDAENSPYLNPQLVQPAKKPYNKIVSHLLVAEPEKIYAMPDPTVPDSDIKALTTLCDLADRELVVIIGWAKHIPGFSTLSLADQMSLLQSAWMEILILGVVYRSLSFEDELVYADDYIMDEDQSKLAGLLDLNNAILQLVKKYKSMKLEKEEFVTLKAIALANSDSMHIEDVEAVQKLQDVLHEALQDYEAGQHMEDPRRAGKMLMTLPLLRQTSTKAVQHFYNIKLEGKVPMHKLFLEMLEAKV
row,SMILES,outcome
1,CCNC(=O)NC(=O)C(C#N)=NOC,inactive
2,COC(=O)NS(=O)(=O)c1ccc(N)cc1,inactive
3,CN=C=S,inactive
4,CCOc1cc(C(C)(C)C)ccc1C1COC(c2c(F)cccc2F)=N1 (configuration not stated),inactive
5,CC(C)NC(=O)N1CC(=O)N(c2cc(Cl)cc(Cl)c2)C1=O,inactive
6,O=C1C2CC=CCC2C(=O)N1SC(Cl)(Cl)Cl (configuration not stated),inactive
7,CC(C)N1C(=O)N(c2ccccc2)CSC1=NC(C)(C)C,inactive
8,C=CCOC(=O)C(C)(C)OC(=O)c1cc(-n2c(=O)cc(C(F)(F)F)n(C)c2=O)ccc1Cl,inactive
9,COP(=O)(OC)O/C(C)=C/C(=O)N(C)C,inactive
10,CCC(C)n1c(=O)[nH]c(C)c(Br)c1=O (configuration not stated),inactive
11,Nc1c(Cl)c(F)nc(OCC(=O)O)c1Cl,inactive
12,CC1(C)C(C(=O)OC(C#N)c2cccc(Oc3ccccc3)c2)C1(C)C (configuration not stated),inactive
13,COP(=S)(OC)Oc1ccc([N+](=O)[O-])c(C)c1,inactive
14,CCCCOCN(C(=O)CCl)c1c(CC)cccc1CC,inactive
15,COC(=O)c1c(C(F)F)nc(C(F)(F)F)c(C2=NCCS2)c1CC(C)C,inactive
16,N#Cc1c(Cl)cccc1Cl,inactive

row,SMILES,outcome
1,CCCCC(C#N)(Cn1cncn1)c1ccc(Cl)cc1 (configuration not stated),inactive
2,N#CN=C1SCCN1Cc1ccc(Cl)nc1,inactive
3,CCOC(=O)C(C)OC(=O)c1cc(Oc2ccc(C(F)(F)F)cc2Cl)ccc1[N+](=O)[O-] (configuration not stated),inactive
4,CCCCC(O)(Cn1cncn1)c1ccc(Cl)cc1Cl (configuration not stated),inactive
5,COC(=O)N(C(=O)N1CO[C@@]2(C(=O)OC)Cc3cc(Cl)ccc3C2=N1)c1ccc(OC(F)(F)F)cc1,inactive
6,COP(=S)(OC)SCn1nnc2ccccc2c1=O,inactive
7,COc1cc(OC)nc(NC(=O)NS(=O)(=O)c2ncccc2OCC(F)(F)F)n1,inactive
8,Cc1cc(C)nc(Nc2ccccc2)n1,inactive
9,N#Cc1c[nH]cc1-c1cccc2c1OC(F)(F)O2,inactive
10,CS(=O)(=O)c1cc(C(F)(F)F)ccc1C(=O)c1cnoc1C1CC1,inactive
11,COCC(=O)N(c1c(C)cccc1C)C(C)C(=O)OC (configuration not stated),inactive
12,CCOc1nc(C(Cl)(Cl)Cl)ns1,inactive
13,CC(C)N1C(=O)c2ccccc2NS1(=O)=O,inactive
14,CC(C)Oc1cccc(NC(=O)c2ccccc2C(F)(F)F)c1,inactive
15,O=C(Nc1ccccc1-c1ccc(Cl)cc1)c1cccnc1Cl,inactive
16,COc1ccc(-c2ccccc2)cc1NNC(=O)OC(C)C,inactive
